{"source": "paper PMC4336329", "about": "(PLoS ONE, 2015)", "note": "The whole screen tested about 310,000 compounds, of which about 14,000 (4.5%) showed an effect of 50% or more. Effects have a minus sign here. For the sample, strong results were picked, then their nearest neighbours and some compounds at random.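 Note: peak tail current of the secondary pulse compared with the same well before compound.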"}
{"target": "human ether-à-go-go-related gene (hERG) potassium channel (human, UniProt Q12809)", "sequence (Q12809 whole entry, looked up)": "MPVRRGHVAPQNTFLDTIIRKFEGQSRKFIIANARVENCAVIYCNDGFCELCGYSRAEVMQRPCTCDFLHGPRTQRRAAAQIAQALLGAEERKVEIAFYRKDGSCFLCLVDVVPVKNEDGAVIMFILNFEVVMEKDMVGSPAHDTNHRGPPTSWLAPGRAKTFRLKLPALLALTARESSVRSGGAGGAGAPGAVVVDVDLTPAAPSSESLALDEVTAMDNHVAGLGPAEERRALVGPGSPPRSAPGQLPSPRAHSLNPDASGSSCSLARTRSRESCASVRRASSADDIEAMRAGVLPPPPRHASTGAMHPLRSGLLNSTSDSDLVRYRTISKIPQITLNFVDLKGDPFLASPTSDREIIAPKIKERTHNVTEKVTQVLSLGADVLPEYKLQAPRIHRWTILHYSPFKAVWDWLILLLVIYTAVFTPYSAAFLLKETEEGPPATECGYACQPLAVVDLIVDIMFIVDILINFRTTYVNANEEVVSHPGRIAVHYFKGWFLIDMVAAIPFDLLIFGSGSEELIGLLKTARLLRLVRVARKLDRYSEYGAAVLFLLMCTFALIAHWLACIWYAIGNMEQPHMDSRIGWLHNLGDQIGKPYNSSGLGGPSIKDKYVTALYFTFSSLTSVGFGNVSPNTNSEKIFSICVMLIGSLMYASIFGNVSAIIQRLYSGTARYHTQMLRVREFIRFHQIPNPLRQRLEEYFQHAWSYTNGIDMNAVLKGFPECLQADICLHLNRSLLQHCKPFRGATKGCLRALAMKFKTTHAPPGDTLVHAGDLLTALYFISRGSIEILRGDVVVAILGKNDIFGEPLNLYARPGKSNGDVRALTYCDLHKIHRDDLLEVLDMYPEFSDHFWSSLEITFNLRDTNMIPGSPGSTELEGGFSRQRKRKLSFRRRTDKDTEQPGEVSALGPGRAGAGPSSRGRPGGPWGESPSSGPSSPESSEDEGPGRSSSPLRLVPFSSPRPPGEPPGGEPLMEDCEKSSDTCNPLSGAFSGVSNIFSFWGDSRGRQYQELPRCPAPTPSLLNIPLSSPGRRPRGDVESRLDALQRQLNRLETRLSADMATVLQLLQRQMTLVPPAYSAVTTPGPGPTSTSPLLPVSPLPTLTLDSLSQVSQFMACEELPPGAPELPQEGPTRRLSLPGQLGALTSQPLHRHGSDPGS", "assay": "primary screen, population patch clamp on CHO cells stably expressing hERG; higher = less effect of the substance", "units": {"hERG current change (%, negative = inhibition) at 10uM": "%"}}
{"smiles": "O=C(CSc1ccccc1)N1CCCC(N2CCN(c3ccccc3)CC2)C1", "note": "(stereo not shown)", "hERG current change (%, negative = inhibition) at 10uM": -33.7}
{"smiles": "CO/N=C(\\Cn1ncc(N2CCOCC2)c(Br)c1=O)c1ccc(Cl)cc1", "hERG current change (%, negative = inhibition) at 10uM": -19.7}
{"smiles": "O=C(NC1CCN(C(=O)c2cccc([N+](=O)[O-])c2)CC1)c1ccccc1", "hERG current change (%, negative = inhibition) at 10uM": -32.8}
{"smiles": "O=C(c1cc(COc2ccc(F)cc2Cl)on1)N1CCCCC1c1cccnc1", "note": "(stereo not shown)", "hERG current change (%, negative = inhibition) at 10uM": -41.8}
{"smiles": "CCOc1ccccc1CN1CCC(N2CCC(C(=O)NC3CC3)CC2)CC1", "hERG current change (%, negative = inhibition) at 10uM": 1.53}
{"smiles": "O=C(NCc1ccc(Cl)s1)C1CCC(=O)N(CCc2cccc(F)c2)C1", "note": "(stereo not shown)", "hERG current change (%, negative = inhibition) at 10uM": -60.2}
{"smiles": "Cc1nn(-c2ccccc2)c(Cl)c1C(=O)N1CCN(c2ncnc3c2cnn3-c2ccccc2)CC1", "hERG current change (%, negative = inhibition) at 10uM": -29.1}
{"smiles": "O=C(c1ccc(Cl)c(Cl)c1)N1CCC(=O)N(C(CO)Cc2ccccc2)CC1", "note": "(stereo not shown)", "hERG current change (%, negative = inhibition) at 10uM": 5.42}
{"smiles": "CCOc1ccccc1N1CCN(Cc2cnc(-c3ccccc3)[nH]2)CC1", "hERG current change (%, negative = inhibition) at 10uM": -40.6}
{"smiles": "C=CCC(=O)N1CCCC(CO)(Cc2ccc(F)cc2F)C1", "note": "(stereo not shown)", "hERG current change (%, negative = inhibition) at 10uM": 0.892}
{"smiles": "O=C(NCCCc1ccncc1)C1CCC(=O)N(Cc2ccc(Cl)cc2)C1", "note": "(stereo not shown)", "hERG current change (%, negative = inhibition) at 10uM": -61.1}
{"smiles": "COc1ccc(NC(=O)/C(C#N)=C\\c2ccc(OCc3ccc(C(=O)O)cc3)c(OC)c2)cc1", "hERG current change (%, negative = inhibition) at 10uM": 3.69}
{"smiles": "CC(Sc1nc2cc(Cl)ccc2s1)C(=O)Nc1ccc2c(c1)OCO2", "note": "(stereo not shown)", "hERG current change (%, negative = inhibition) at 10uM": 6.08}
{"smiles": "O=C(C1=C[C@@H](c2ccc(C(F)(F)F)cc2)C[C@@H](OCCCCO)O1)N1CCN(Cc2ccc3c(c2)OCO3)CC1", "hERG current change (%, negative = inhibition) at 10uM": -68.8}
{"smiles": "CCOC(=O)C1(Cc2ccccc2C(F)(F)F)CCN(Cc2ccon2)CC1", "hERG current change (%, negative = inhibition) at 10uM": -2.88}
{"smiles": "Cc1ccc(NC(=S)Nc2nc(CC(=O)Nc3ccccc3)cs2)cc1", "hERG current change (%, negative = inhibition) at 10uM": 13}
{"smiles": "COc1cccc(OC)c1OCCCN1CCOCC1", "hERG current change (%, negative = inhibition) at 10uM": 4.22}
{"smiles": "Cc1nnc(N/N=C/c2ccc(-c3ccccc3F)o2)n1N.Cl", "hERG current change (%, negative = inhibition) at 10uM": -40.3}
{"smiles": "O=C(CN1CCCCCC1)NCc1ccccc1", "hERG current change (%, negative = inhibition) at 10uM": 10.1}
{"smiles": "COc1ccc(-c2nc(CNS(=O)(=O)c3ccc(OC)c(OC)c3)cs2)cc1", "hERG current change (%, negative = inhibition) at 10uM": -1.76}
{"smiles": "COc1ccc(-n2nc(C(=O)NCC(=O)NCCCN3CCCCCC3)c3ccccc3c2=O)cc1Cl", "hERG current change (%, negative = inhibition) at 10uM": -56}
{"smiles": "N#Cc1c(-c2ccccc2)c(-c2ccccc2)nn(CC(=O)NNC(=O)Nc2ccc(Cl)c(Cl)c2)c1=O", "hERG current change (%, negative = inhibition) at 10uM": -1.35}
{"smiles": "O=C(NC(=S)N1CCCCC1c1cccnc1)c1ccc(F)cc1", "note": "(stereo not shown)", "hERG current change (%, negative = inhibition) at 10uM": 5.06}
{"smiles": "CCn1c(CNc2ccc(F)cc2)nnc1SCC(=O)Nc1ccccc1OC", "hERG current change (%, negative = inhibition) at 10uM": -30.2}
{"smiles": "CCOC(=O)c1c(NC(C)=O)sc2c(O)cccc12", "hERG current change (%, negative = inhibition) at 10uM": 2.36}
{"smiles": "Cc1ccc(-c2nc(CNC(=O)c3ccco3)cs2)cc1", "hERG current change (%, negative = inhibition) at 10uM": -13.6}
{"smiles": "CC1CCN(CCC(=O)N2CCCc3c2c(=O)oc2ccc(O)cc32)CC1", "hERG current change (%, negative = inhibition) at 10uM": -14}
{"smiles": "COc1cccc(CNS(=O)(=O)c2ccc3c(c2)CC(C)N3C(=O)C2CC2)c1", "note": "(stereo not shown)", "hERG current change (%, negative = inhibition) at 10uM": 18.5}
{"smiles": "CCOC(=O)C1CCCN(C2CCN(Cc3nc(-c4ccccc4)no3)CC2)C1", "note": "(stereo not shown)", "hERG current change (%, negative = inhibition) at 10uM": -56.5}
{"smiles": "O=C(c1cccs1)N1CCN(Cc2ccccc2[N+](=O)[O-])CC1", "hERG current change (%, negative = inhibition) at 10uM": -17.7}
{"smiles": "O=C(CCC(=O)N1CCOc2ccc(Cl)cc21)N1CCN(c2ccccn2)CC1", "hERG current change (%, negative = inhibition) at 10uM": -57.5}
{"smiles": "CCOC(=O)C(C)/C(C)=N\\Nc1ccc([N+](=O)[O-])cc1[N+](=O)[O-]", "note": "(stereo not shown)", "hERG current change (%, negative = inhibition) at 10uM": -53.2}
{"smiles": "O=C(Nc1ccccc1N1CCCC1)C1CCN(C(=O)c2ccc(F)cc2)CC1", "hERG current change (%, negative = inhibition) at 10uM": -27.8}
{"smiles": "O=C(CCS(=O)(=O)c1ccc(Cl)cc1)N1CCN(c2ccccc2F)CC1", "hERG current change (%, negative = inhibition) at 10uM": -12.2}
{"smiles": "Cc1csc(SCC(=O)NC23CC4CC(CC(C4)C2)C3)n1", "hERG current change (%, negative = inhibition) at 10uM": -20.5}
{"smiles": "O=C1C=C(O)CC(c2ccco2)C1", "note": "(stereo not shown)", "hERG current change (%, negative = inhibition) at 10uM": 9.75}
{"smiles": "O=C(OCCN1C(=O)c2ccccc2C1=O)c1cc2ccccc2o1", "hERG current change (%, negative = inhibition) at 10uM": 1.62}
{"smiles": "Cc1cc(C)n(C(=O)c2cc(F)c(F)cc2C)n1", "hERG current change (%, negative = inhibition) at 10uM": 4.1}
{"smiles": "CC(C)CCNC(=O)CCn1nc(-c2ccccc2)ccc1=O", "hERG current change (%, negative = inhibition) at 10uM": -46.8}
{"smiles": "Fc1ccc(NC(=S)NCCc2ccccn2)cc1", "hERG current change (%, negative = inhibition) at 10uM": 7.88}
{"smiles": "CCN(Cc1ccncc1)C(=O)c1ccc(Br)o1", "hERG current change (%, negative = inhibition) at 10uM": 1.66}
{"smiles": "O=C(CN1CCN(S(=O)(=O)c2ccc(Br)cc2)CC1)Nc1ccc2c(c1)OCO2", "hERG current change (%, negative = inhibition) at 10uM": -62.4}
{"smiles": "CCn1c(CCNC(=O)c2cccs2)nnc1SCC(=O)Nc1nc(-c2ccccc2)cs1", "hERG current change (%, negative = inhibition) at 10uM": -52}
{"smiles": "Cc1nnc2c(SC(C)C)nc3ccccc3n12", "hERG current change (%, negative = inhibition) at 10uM": -77.2}
{"smiles": "O=C(NCc1cccnc1)c1cn(-c2ccccc2)nc1-c1cccs1", "hERG current change (%, negative = inhibition) at 10uM": -32}
{"smiles": "O=C(NC1CCN(C(=O)Nc2cccc(Cl)c2)CC1)C1CCCCC1", "hERG current change (%, negative = inhibition) at 10uM": 13.1}
